Bioassay records: PubChem BioAssay, National Center for Advancing Translational Sciences (NCATS)
A selection: hits, their analogues and other compounds. The true share with any hit is near 1.2%.
KinaseGlo FLuc – counter-screen: inhibitors of Kinase-Glo firefly luciferase; Q27757; Kinase-Glo luciferase, ATP luminescence, 8 min; Potency, µM (highest dose often 38.3 µM), inactives show top-dose activity change, negative = inhibition, actives largely listed as inhibitors; hit rate 0.28% among 200,000; active = well fitted inhibition curve with a large enough effect; inconclusive = small, poorly fitted or top-dose-only effect; note: potency is the fitted concentration of half-maximal effect; nearly all actives have a fitted effect of over 60% in size
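Kinase-Glo luciferase light output from ATP and luciferin was measured with 10 uM ATP, within the enzyme's linear range. Buffer: 50 mM imidazole pH 7.2, 50 mM KCl, 7 mM MgCl2, 0.01% Tween 20, 0.05% BSA; luminescence read after 8 min at ambient temperature.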
KCNH2 3.1 block – blocks the human KCNH2 3.1 channel isoform; U2OS KCNH2 3.1, thallium flux FluxOr; hits give low values; activity change, % (tested at about 1.8 µM); hit rate 0.95% among 340,000; AID 720553;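 active = maximum activity change below -70%; inconclusive = maximum activity change from -70% to -50%; inactive = maximum activity change above -50%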;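 note: thallium influx rate constant from kinetic fluorescence after stimulation buffer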
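Kinetic fluorescence (2 min after stimulation buffer) measures Tl+ influx through KCNH2 3.1 expressed by viral transduction in U2OS cells; the rate constant is normalized against DMSO controls serving as positive and negative references.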
KCNH2 WT inh – inhibitors of human wildtype KCNH2 potassium channel | hit rate 0.37% among 340,000 | U2OS, BacMam KCNH2, thallium flux FluxOr; hits give low values | Q12809 | activity change, % at 1.84 µM;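 active = maximum activity change below -70%; inconclusive = maximum activity change between -70% and -50%; inactive = maximum activity change above -50%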
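U2OS cells were transduced with wild-type KCNH2 virus (2.03 x 10^8 / mL) for 4 h at room temperature, then cultured overnight at 37 C. Thallium flux was read with FluxOr dye. Rate constants were normalized to DMSO controls.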
* = called active by the depositor. % is set by controls: 0 for no effect and ±100 for the full control effect.

COc1cc2c(cc1OC)-c1cc3nc4ccccc4nc3n1C(C)(C)C2 was read as KinaseGlo FLuc 2%.
Screening CN1CCN(c2ccc(NC(=O)c3ccc(-c4ccc(Cl)cc4)o3)cc2)CC1 returned KCNH2 3.1 block -95* and KCNH2 WT inh 16.
Cn1c(=O)c2c(nc3n2CCCN3CCc2ccccc2)n(C)c1=O was read as KCNH2 3.1 block -1 and KCNH2 WT inh -7.
For CCNS(=O)(=O)c1ccc(CCC(=O)N2CCC(C)CC2)cc1 the results were KCNH2 3.1 block -11 and KCNH2 WT inh -5.
Cc1ccc2nc(C)c(C(=O)O)cc2c1 was read as KCNH2 3.1 block -3 and KCNH2 WT inh -1.
`COc1ccc(CC(=O)NCc2nn(-c3ccccc3)nc2C)cc1OC` gave KCNH2 3.1 block -180* and KCNH2 WT inh 0.
`CCn1c(=O)c2c(nc3n2CCCN3CCc2ccc(OC)c(OC)c2)n(C)c1=O` gave KCNH2 3.1 block -72* and KCNH2 WT inh 1.
For COCCn1c(-c2ccc(F)cc2)nc2oc3cc(OC)ccc3c(=O)c2c1=O the results were KCNH2 3.1 block -91* and KCNH2 WT inh -2.
`COc1cc(CN2CCN(S(=O)(=O)c3ccccc3)CC2)cc(OC)c1OC` gave KCNH2 3.1 block 20 and KCNH2 WT inh -1.
`CCCCN(C)C(=S)Nc1ccc2nc(N3CCN(CC)CC3)cc(C)c2c1` gave KinaseGlo FLuc -3%, KCNH2 3.1 block -1 and KCNH2 WT inh 9.
Screening Cc1ccccc1NC(=O)Nc1ccccc1C(=O)NCc1ccccc1 returned KinaseGlo FLuc 0%, KCNH2 3.1 block -21 and KCNH2 WT inh 17.
Screening CCOc1ccccc1C1c2[nH]c3ccccc3c2C[C@H]2C(=O)N(C3CCN(Cc4ccccc4)CC3)CC(=O)N12 (some centres not stated) returned KCNH2 3.1 block -102* and KCNH2 WT inh -94*.
Screening O=C(Nc1ccc2c(c1)CN(Cc1ccco1)CC2)C1CCCO1 (configuration not stated) returned KCNH2 3.1 block -2 and KCNH2 WT inh 2.
`C[C@@H]1CN([C@@H](C)CO)C(=O)c2cc(N(C)C)ccc2O[C@@H](C)CCCCO[C@@H]1CN(C)S(=O)(=O)c1cccs1` gave KCNH2 3.1 block -13 and KCNH2 WT inh -14.
Screening CCOc1ccc(NC(=O)c2ccccc2CO)cc1 returned KinaseGlo FLuc -17%, KCNH2 3.1 block -6 and KCNH2 WT inh -3.
`CC1CCCC(NC(=O)c2cccc(S(=O)(=O)NCc3ccccc3)c2)C1C` (configuration not stated) gave KCNH2 3.1 block -9 and KCNH2 WT inh -2.
For O=C(CN1CCN(S(=O)(=O)c2ccc(F)cc2)CC1)N1CCOCC1 the results were KCNH2 WT inh 5.
CCOc1ccc(-n2c(-c3ccc(OC)cc3)c[n+]3c2CCCCC3)cc1 was read as KinaseGlo FLuc 0%, KCNH2 3.1 block -32 and KCNH2 WT inh -20.
`Cc1cccc(N2CCN(CC(O)COc3ccccc3)CC2)c1` (configuration not stated) gave KCNH2 3.1 block -2 and KCNH2 WT inh 42.
Cc1nc(C)c(C(=O)Nc2cccc(F)c2)s1 was read as KCNH2 3.1 block -5 and KCNH2 WT inh 11.
For O=C(NCCC1CCCCN1S(=O)(=O)c1ccc(F)cc1)C(=O)NCCN1CCOCC1 (configuration not stated) the results were KCNH2 3.1 block 7 and KCNH2 WT inh -3.
For CC(NCc1cccc(OCc2ccccc2)c1)C(O)c1ccccc1 (configuration not stated) the results were KinaseGlo FLuc 1%, KCNH2 3.1 block -148* and KCNH2 WT inh 22.
Screening Cc1cc(C)cc(OCC(=O)NNC(=S)NC(=O)C2CC2)c1 returned KCNH2 3.1 block -70* and KCNH2 WT inh -7.
CCc1cc(=O)[nH]c(SCc2cccc3ccccc23)n1 was read as KCNH2 3.1 block -110* and KCNH2 WT inh 2.
CC(=O)c1ccc(N2CCN(C3CCC(C(C)(C)C)CC3)CC2)cc1 (configuration not stated) was read as KCNH2 3.1 block 1 and KCNH2 WT inh 1.
`CCN1C(=O)[C@H]2[C@@H](c3ccc(-c4ccc(Cl)c(Cl)c4)c(OC)c3)N[C@@](Cc3ccccc3)(C(=O)OC)[C@H]2C1=O` gave KCNH2 3.1 block 5 and KCNH2 WT inh -2.
For O=C(Nc1nc(-c2cccc3ccccc23)cs1)c1ccc2c(c1)S(=O)(=O)c1ccccc1C2=O the results were KinaseGlo FLuc -3%, KCNH2 3.1 block -106* and KCNH2 WT inh -33.
`COc1ccc2c(c1)OC[C@H]1[C@H]2N2C(=O)CN(Cc3ccc(C)cc3)C(=O)[C@@]2(C)[C@H]1c1ccccc1` gave KCNH2 3.1 block -89* and KCNH2 WT inh -5.
